Measured values taken from PubChem BioAssay (NCATS).
Results filed as inconclusive are left out. The source made the active and inactive calls. Calls come from the whole dose curve; as a rule, active = well fitted curve in the direction sought with a large enough effect; inconclusive = small, poorly fitted or top-dose-only effect, or another doubt; inactive = no such curve, though single readings can be large; an effect the other way counts as inactive or inconclusive.

What was measured:
[1] = COV-362 Cancer Cell Toxicity qHTS against the NCATS CANVASS Library (AID 1347352); settings: COV-362 viability, CellTiter-Glo luminescence, 72 h; series mostly up to 38.3 µM
Procedure, shortened: (§1)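 Cells at 1000/well were given compound 4 h after plating in an 11-point series. Viability was read by CellTiter-Glo luminescence after 72 h at 37 degrees C.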

[2] = A2780 Cisplatin Sensitive Ovarian Cancer Cell Toxicity qHTS against the NCATS CANVASS Library (AID 1347353); settings: A2780 ovarian cancer viability, ATPLite luminescence, 72 h; at 46.1 µM (top of the series); note: nearly all actives have a fitted effect of over 60% in size
Procedure, shortened: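 A2780 cells, 750/well, settled 4 h at 37 °C, then treated with an 11-point compound series for 72 h. Viability was read as ATPLite luminescence after 10 min at room temperature, with bortezomib as control.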

[3] = UWB1.289-WTBRCA1 Cancer Cell Toxicity qHTS against the NCATS CANVASS Library (AID 1347354); settings: UWB1.289-WTBRCA1 viability, CellTiter-Glo luminescence, 72 h; series mostly up to 38.3 µM
Procedure, shortened: as §1

[4] = HEK-293 Cancer Cell Toxicity qHTS against the NCATS CANVASS Library (AID 1347355); settings: HEK-293 viability, CellTiter-Glo luminescence, 72 h; at 46.1 µM (top of the series); note: nearly all actives have a fitted effect of over 65% in size
Procedure, shortened: as §1

[5] = HPAF-II 24hr Apoptosis Induction qHTS against the NCATS CANVASS Library (AID 1347356); settings: HPAF-II caspase-3/7 Caspase-Glo luminescence; series mostly up to 46.1 µM
Procedure, shortened: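 HPAF-II cells (500/well) exposed to compounds in 11-point series for 24 h at 37 degrees C; caspase-3/7 activity read by Caspase-Glo luminescence after 15 min at room temperature. Doxorubicin titration as control.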

[6] = HEK293 18hr Apoptosis Induction qHTS against the NCATS CANVASS Library (AID 1347357); settings: HEK293 caspase-3/7 Caspase-Glo luminescence; series mostly up to 46.1 µM
Procedure, shortened: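 Luminescent caspase-3/7 signal is measured in HEK293 cells exposed for 18 hours to an 11-point concentration series; doxorubicin serves as the plate control.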

[7] = HPAF-II 12hr Apoptosis Induction qHTS against the NCATS CANVASS Library (AID 1347358); settings: HPAF-II caspase-3/7 Caspase-Glo luminescence; series mostly up to 46.1 µM
Procedure, shortened: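 HPAF-II cells, 500/well in DMEM + 10% FBS, exposed 12 hours at 37 degrees C to compound (11-point). Caspase-Glo 3/7 added for 15 min at room temperature; luminescence reflects caspase-3/7 activity.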

[8] = HEK293 24hr Apoptosis Induction qHTS against the NCATS CANVASS Library (AID 1347359); settings: HEK293 caspase-3/7 activation, Caspase-Glo luminescence; series mostly up to 46.1 µM
Procedure, shortened: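 HEK293 cells (500/well, DMEM + 10% FBS) were exposed to compounds in an 11-point series for 24 hours at 37 degrees C, then caspase-3/7 activity was read by Caspase-Glo DEVD luciferase luminescence after 15 min.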

[9] = HPAF-II 18hr Apoptosis Induction qHTS against the NCATS CANVASS Library (AID 1347360); settings: HPAF-II caspase-3/7 luminescence; series mostly up to 46.1 µM
Procedure, shortened: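 Apoptosis was scored as caspase-3/7 activity in HPAF-II pancreatic cancer cells treated 18 hours with an 11-point concentration series.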

[10] = HEK293 12hr Apoptosis Induction qHTS against the NCATS CANVASS Library (AID 1347361); settings: HEK293 caspase-3/7 Caspase-Glo luminescence; series mostly up to 46.1 µM
Procedure, shortened: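 Apoptosis in HEK293 was scored as caspase-3/7 luminescence following 12 h treatment with a compound concentration series in qHTS format.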

Measured: outcome

COc1ccc2[nH]cc(CCNC(C)=O)c2c1
inactive: all assays above
